We go through 37 compounds from PubChem BioAssay (NCATS).

Inconclusive results are not listed. Entries that show only a call come without a potency. Calls of active or inactive are those of the source. Calls follow the shape of the dose curve; as a rule, active = well fitted inhibition curve with a large enough effect; inconclusive = small, poorly fitted or top-dose-only effect; inactive = flat fitted curve, though single readings scatter.
Potency is read from the fitted curve at half-maximal effect.

The subject of this test is Zika virus NS2B-NS3 protease. The test is described as follows: Primary screen GU AMC qHTS for Zika virus inhibitors (AID 1347154). Also: nearly all actives have a fitted effect of over 70% in size. The following applies: Zika NS2B-NS3 unlinked protease, AMC fluorogenic substrate; series mostly up to 54.1 µM. In a few lines: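 Unlinked Zika NS2B hydrophilic domain/NS3 protease domain noncovalent complex (25 nM final) in 10 mM Tris-HCl pH 8.0, 0.01% Tween 20, with AMC peptide substrate. Fluorescence (ex 340, em 450 nm) change over 15 min, room temperature; percent inhibition fitted to 4-parameter Hill equation.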
Background: qHTS replaces the single test concentration by a dilution series.
Turning to `COc1ccc(Cc2cnc(N)nc2N)cc1OC`, the Potency result is “inactive”.
The result for `CCCNC(C)C(=O)Nc1c(C)csc1C(=O)OC` (configuration not stated) reads “inactive”; that for `NS(=O)(=O)c1cc2c(cc1C(F)(F)F)NCNS2(=O)=O`, “inactive”.
On to `Cn1cc(C(=O)[C@@H]2CCc3nc[nH]c3C2)c2ccccc21`, for which the Potency entry is “inactive”.
Consider `c1ccc2[nH]ccc2c1`, for which the Potency result was “inactive”.
Consider `NS(=O)(=O)c1ccc(C(=O)O)cc1`, for which the Potency result is “inactive”.
Turning to `CCCCC1(COC(=O)CCC(=O)O)C(=O)N(c2ccccc2)N(c2ccccc2)C1=O`, the Potency result was “inactive”.
For the compound `CC1CCc2cc(F)cc3c(=O)c(C(=O)O)cn1c23` (configuration not stated), the Potency entry is “inactive”.
Turning to `O=C(O)c1cc(=O)c2ccccc2o1`, the Potency result is “inactive”.
On to `Cc1c(NC(=O)c2cccnc2)c(=O)n(-c2ccccc2)n1C`, for which the Potency result is “inactive”.
Consider `C=CCSCC1Nc2cc(Cl)c(S(N)(=O)=O)cc2S(=O)(=O)N1` (configuration not stated), for which the Potency entry is “inactive”.
As for `O=C1c2ccccc2S(=O)(=O)N1CCCCN1CCN(c2ncccn2)CC1`, the Potency entry was “inactive”.
Consider `NC(=O)CC[C@@H](N)C(=O)O`, for which the Potency entry was “inactive”.
Take `CCOC(=O)[C@H](CCc1ccccc1)N[C@@H](C)C(=O)N1CCC[C@H]1C(=O)O`: the Potency entry was “inactive”.
The result for `C[C@H]1COc2c(C3(N)CC3)c(F)cc3c(=O)c(C(=O)O)cn1c23` reads “inactive”.
The result for `CCN[C@H]1CN(CCCOC)S(=O)(=O)c2sc(S(N)(=O)=O)cc21` reads “inactive”.
In the case of `CCN(CC)S(=O)(=O)c1ccc(C(=O)O)cc1`, the Potency entry is “inactive”.
The result for `O=C(O)c1ccc[n+]([O-])c1` reads “inactive”.
For `CC[C@]12CCCN3CCc4c(n(c5ccccc45)[C@@](O)(C(=O)OC)C1)[C@@H]32` the value was “inactive”; for `CC(CSC(=O)c1ccccc1)C(=O)N1C[C@@H](Sc2ccccc2)C[C@H]1C(=O)O` (some centres not stated), “inactive”.
For `CCCCCCCCCCCCCCCCC(C(=O)O)C(O)(CC(=O)O)C(=O)O` (configuration not stated), the Potency was 4.05 µM (active).
In the case of `FC(F)(F)C(Cl)Br` (configuration not stated), the Potency result is “inactive”.
The result for `CC1(c2ccccc2)OC(C(=O)O)=CC1=O` (configuration not stated) reads “inactive”; that for `CCCNC(C)(C)COC(=O)c1ccccc1`, “inactive”.
With `CN1CCN(C(=O)C2CCCCC2)CC1`, the Potency result is “inactive”.
For `CC(=O)N1C[C@H](O)C[C@H]1C(=O)O` the value was “inactive”; for `Nc1ncnc(Nc2ccccc2)n1`, “inactive”; for `O=C(O)CCCCC1CCSS1` (configuration not stated), “inactive”.
Regarding `CC(=O)Oc1cccc(O)c1`, the Potency result was “inactive”.
The result for `COc1ccccc1OC(=O)Oc1ccccc1OC` reads “inactive”; that for `Cc1c(I)c(=O)n(-c2ccccc2)n1C`, “inactive”; that for `CN1C(C)(C)CCCC1(C)C`, “inactive”.
In the case of `OC(CCN1CCCC1)(c1ccccc1)C1CCCCC1` (configuration not stated), the Potency entry is “inactive”.
As for `CN1CC(=O)NC1=N`, the Potency result was “inactive”.
For the compound `CC(=O)Oc1cccc(C)c1`, the Potency result is “inactive”.
Take `Cc1c(C)c2c(c(C)c1OC(=O)c1cccnc1)CC[C@@](C)(CCC[C@H](C)CCC[C@H](C)CCCC(C)C)O2`: the Potency result is “inactive”.
As for `Cc1c(Cn2ccnc2)c2ccccc2n1CCC(=O)O`, the Potency entry is “inactive”.
